# Measurements: paper PMC7862700, “An all-to-all approach to the identification of sequence-specific readers for epigenetic DNA modifications on cytosine”
# How the values were obtained:
# Experiment in all cases: DAPPL (digital affinity profiling via proximity ligation, sequencing); 10 mM Tris-HCl pH 7.5, 50 mM NaCl, 1 mM DTT, 4% glycerol, room temperature, 30 min; GST-TFs on glutathione beads, 16-mer random dsDNA library, 0.1% formaldehyde crosslink after washing; high values mean tight binding
# FEV = target: T1, FEV (Homo sapiens, UniProt Q99581 1-238); conditions: protein: recombinant; tags: N-terminal GST; dsDNA, one strand shown
# T1 sequence: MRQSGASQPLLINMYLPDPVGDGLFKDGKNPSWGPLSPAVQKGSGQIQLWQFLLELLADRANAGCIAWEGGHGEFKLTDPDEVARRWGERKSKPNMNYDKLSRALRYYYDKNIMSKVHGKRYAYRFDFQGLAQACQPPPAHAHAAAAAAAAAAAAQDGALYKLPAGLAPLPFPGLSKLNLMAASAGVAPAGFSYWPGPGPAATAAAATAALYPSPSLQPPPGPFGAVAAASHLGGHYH
# How it was run: (§1)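 In yeast, human transcription factors were expressed with a GST fusion, then pulled down on glutathione beads and given DNA barcodes. Pooled with a tag-only sample, they were exposed to 200 nmole of a 16-mer random double-stranded DNA library (Tris/NaCl/DTT/glycerol buffer, room temperature, 30 min), washed, crosslinked with 0.1% formaldehyde, proximity-ligated using BsaI/T4 ligase for 1 h at 37 °C, PCR-amplified and read on an Illumina NextSeq500. Each hexamer's frequency of reads for a factor, divided by the matching frequency for the tag-only sample, gives the binding signal.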
# ETV5 = ETV5 (Homo sapiens, UniProt P41161 1-510); conditions: protein: recombinant; tags: N-terminal GST; dsDNA, one strand shown
# How it was run: as §1
# HSF1 = HSF1 (Homo sapiens, UniProt Q00613 1-529); conditions: protein: recombinant; tags: N-terminal GST; chain copies: 3; dsDNA, one strand shown
# How it was run: as §1
# SPIC = target: T2, SPIC (Homo sapiens, UniProt Q8N5J4 1-248); conditions: protein: recombinant; tags: N-terminal GST; dsDNA, one strand shown
# T2 sequence: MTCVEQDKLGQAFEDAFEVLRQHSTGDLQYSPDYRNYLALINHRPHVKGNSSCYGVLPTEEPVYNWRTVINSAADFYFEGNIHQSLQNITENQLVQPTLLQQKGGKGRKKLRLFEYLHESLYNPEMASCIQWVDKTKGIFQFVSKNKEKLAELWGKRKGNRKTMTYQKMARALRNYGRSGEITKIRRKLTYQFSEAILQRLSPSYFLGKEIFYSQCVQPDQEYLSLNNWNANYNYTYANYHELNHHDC
# How it was run: as §1
# ELF4 = ELF4 (Homo sapiens, UniProt Q99607 1-663); conditions: protein: recombinant; tags: N-terminal GST; dsDNA, one strand shown
# How it was run: as §1
# ELK4 = target: T3, ELK4 (Homo sapiens, UniProt P28324-2 1-405); conditions: protein: recombinant; tags: N-terminal GST; dsDNA, one strand shown
# T3 sequence: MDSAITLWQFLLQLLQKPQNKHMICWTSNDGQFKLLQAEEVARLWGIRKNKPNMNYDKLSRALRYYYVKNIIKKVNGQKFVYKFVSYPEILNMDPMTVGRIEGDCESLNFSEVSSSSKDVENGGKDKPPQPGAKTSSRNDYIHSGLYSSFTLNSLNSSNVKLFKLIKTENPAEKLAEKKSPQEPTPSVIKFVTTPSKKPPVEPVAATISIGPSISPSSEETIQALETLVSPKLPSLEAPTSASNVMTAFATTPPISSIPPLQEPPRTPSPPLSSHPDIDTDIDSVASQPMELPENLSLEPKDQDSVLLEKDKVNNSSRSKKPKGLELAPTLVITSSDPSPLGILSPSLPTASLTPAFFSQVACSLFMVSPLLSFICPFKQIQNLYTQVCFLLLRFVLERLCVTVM
# How it was run: as §1
# ETV2 = target: T4, ETV2 (Homo sapiens, UniProt O00321 1-342); conditions: protein: recombinant; tags: N-terminal GST; dsDNA, one strand shown
# T4 sequence: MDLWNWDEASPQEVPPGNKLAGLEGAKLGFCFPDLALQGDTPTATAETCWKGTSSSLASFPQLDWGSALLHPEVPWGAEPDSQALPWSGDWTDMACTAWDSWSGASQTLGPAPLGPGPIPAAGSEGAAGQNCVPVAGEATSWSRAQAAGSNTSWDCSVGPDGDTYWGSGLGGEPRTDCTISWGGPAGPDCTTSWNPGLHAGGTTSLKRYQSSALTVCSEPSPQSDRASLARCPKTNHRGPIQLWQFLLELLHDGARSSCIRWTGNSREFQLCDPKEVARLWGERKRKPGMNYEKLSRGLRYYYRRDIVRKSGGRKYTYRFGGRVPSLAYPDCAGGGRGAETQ
# How it was run: as §1
# ELF3 = target: T5, ELF3 (Homo sapiens, UniProt P78545 1-371); conditions: protein: recombinant; tags: N-terminal GST; dsDNA, one strand shown
# T5 sequence: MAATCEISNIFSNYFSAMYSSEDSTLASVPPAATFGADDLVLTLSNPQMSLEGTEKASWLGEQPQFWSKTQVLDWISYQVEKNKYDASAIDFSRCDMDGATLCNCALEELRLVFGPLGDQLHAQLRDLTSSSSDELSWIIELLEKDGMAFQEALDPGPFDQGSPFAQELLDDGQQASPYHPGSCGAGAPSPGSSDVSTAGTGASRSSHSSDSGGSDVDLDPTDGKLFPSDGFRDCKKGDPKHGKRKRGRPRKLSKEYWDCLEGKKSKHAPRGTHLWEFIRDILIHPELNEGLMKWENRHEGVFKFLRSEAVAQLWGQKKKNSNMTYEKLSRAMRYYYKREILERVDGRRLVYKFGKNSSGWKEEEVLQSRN
# How it was run: as §1
# ETV1 = ETV1 (Homo sapiens, UniProt P50549 1-477); conditions: protein: recombinant; tags: N-terminal GST; dsDNA, one strand shown
# How it was run: as §1
# Chain of ETV1 (P50549 whole entry): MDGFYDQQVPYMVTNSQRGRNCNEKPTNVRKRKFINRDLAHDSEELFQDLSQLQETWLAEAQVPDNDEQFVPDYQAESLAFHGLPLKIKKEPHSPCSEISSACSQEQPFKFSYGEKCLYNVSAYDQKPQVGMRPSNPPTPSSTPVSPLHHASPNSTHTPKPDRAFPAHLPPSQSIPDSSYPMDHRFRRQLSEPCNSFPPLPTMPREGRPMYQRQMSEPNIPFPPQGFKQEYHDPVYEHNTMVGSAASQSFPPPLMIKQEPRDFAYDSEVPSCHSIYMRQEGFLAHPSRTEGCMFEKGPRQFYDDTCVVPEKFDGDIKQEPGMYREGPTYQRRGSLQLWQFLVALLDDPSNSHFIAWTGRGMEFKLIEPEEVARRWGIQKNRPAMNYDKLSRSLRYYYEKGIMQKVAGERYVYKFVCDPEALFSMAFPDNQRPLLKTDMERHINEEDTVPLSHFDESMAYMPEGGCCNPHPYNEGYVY
# Chain of HSF1 (Q00613 whole entry): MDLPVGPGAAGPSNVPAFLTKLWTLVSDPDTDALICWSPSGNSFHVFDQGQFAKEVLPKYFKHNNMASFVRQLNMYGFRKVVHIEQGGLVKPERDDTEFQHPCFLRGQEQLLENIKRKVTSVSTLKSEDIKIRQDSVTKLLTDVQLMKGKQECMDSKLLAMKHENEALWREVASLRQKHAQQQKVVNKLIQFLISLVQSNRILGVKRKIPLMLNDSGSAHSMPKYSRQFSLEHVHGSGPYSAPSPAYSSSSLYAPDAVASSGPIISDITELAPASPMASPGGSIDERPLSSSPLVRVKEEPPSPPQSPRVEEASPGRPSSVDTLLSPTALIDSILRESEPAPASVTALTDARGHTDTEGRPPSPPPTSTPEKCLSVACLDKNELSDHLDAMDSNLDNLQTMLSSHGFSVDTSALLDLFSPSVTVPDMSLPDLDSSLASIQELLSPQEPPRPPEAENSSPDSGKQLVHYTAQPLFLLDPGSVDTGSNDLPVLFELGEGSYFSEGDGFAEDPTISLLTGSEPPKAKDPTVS
# Chain of ETV5 (P41161 whole entry): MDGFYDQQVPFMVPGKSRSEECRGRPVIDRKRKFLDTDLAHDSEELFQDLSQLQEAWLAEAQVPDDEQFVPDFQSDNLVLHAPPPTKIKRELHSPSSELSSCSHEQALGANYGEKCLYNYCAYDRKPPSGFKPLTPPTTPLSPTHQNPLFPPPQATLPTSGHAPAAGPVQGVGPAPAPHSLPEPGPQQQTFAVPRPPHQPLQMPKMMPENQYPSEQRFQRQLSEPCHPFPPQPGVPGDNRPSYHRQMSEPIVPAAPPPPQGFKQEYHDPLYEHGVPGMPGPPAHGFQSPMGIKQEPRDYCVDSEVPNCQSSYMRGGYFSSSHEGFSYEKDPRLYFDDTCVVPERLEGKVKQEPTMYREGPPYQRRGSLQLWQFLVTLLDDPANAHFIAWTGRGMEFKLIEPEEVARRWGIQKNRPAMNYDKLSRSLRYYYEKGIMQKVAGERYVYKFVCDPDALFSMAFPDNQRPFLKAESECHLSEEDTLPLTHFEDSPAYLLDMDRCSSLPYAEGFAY
# Chain of ELF4 (Q99607 whole entry): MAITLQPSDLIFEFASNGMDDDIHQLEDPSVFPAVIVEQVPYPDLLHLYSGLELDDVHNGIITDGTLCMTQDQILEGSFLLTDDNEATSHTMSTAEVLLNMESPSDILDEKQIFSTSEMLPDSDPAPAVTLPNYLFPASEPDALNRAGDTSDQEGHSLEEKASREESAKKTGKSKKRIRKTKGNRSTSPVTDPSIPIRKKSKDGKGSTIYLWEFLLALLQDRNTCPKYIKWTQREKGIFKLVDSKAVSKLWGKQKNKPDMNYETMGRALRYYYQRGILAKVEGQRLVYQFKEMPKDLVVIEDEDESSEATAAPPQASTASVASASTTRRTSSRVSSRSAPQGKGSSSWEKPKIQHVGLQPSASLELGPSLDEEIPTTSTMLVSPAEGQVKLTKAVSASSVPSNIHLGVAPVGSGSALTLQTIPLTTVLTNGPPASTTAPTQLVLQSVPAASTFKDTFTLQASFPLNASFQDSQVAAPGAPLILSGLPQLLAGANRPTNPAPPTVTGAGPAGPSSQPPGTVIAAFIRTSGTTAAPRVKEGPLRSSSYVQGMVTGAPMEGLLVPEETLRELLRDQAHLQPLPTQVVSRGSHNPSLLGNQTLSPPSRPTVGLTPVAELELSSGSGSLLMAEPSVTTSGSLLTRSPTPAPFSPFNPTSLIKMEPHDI
sequence,measurement,setting,value
GAACAC,binding signal,FEV,"1.08 fold enrichment (6-mer frequency, TF over GST control)"
same,binding signal,ETV5,"1.08 fold enrichment (6-mer frequency, TF over GST control)"
same,binding signal,HSF1,"1.21 fold enrichment (6-mer frequency, TF over GST control)"
same,binding signal,SPIC,"1.18 fold enrichment (6-mer frequency, TF over GST control)"
same,binding signal,ELF4,"1.13 fold enrichment (6-mer frequency, TF over GST control)"
same,binding signal,ELK4,"1.17 fold enrichment (6-mer frequency, TF over GST control)"
same,binding signal,ETV2,"1.33 fold enrichment (6-mer frequency, TF over GST control)"
same,binding signal,ELF3,"1.13 fold enrichment (6-mer frequency, TF over GST control)"
same,binding signal,ETV1,"1.18 fold enrichment (6-mer frequency, TF over GST control)"
